# Source: the supplement of paper PMC12494721
# Where a name gives a salt, the structure may show the parent alone.
# Assays:
# Conditions in all cases: incubation time: 27 h, anaerobic, 37 °C;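 for the amine columns active = adjusted P below 0.05 in both replicates with a change the same way and a mean fold change under 0.8 or over 1.25; inactive = the rest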
# [1] = test system: Clostridium sporogenes DSM 1664; assay: growth (OD595) fold change vs plate DMSO controls (fold change (ratio)); higher = more growth
# How it was run: (§1)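 The measure reported is growth, taken as fold change against the median of DMSO controls on the same plate. Anaerobic mGAM cultures in 96-well plates (27 h, 37 °C) were read at 595 nm, blank-subtracted, corrected for compound background using 20 µM compound solutions in water, and multiplied by a calibration factor of 5 to give OD. Any fold change above 1.5 became NA, and 2 biological replicates were averaged.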
# Escherichia coli IAI1 [2] = assay: as above
# How it was run: as §1
# [3] = test system: Klebsiella aerogenes DSM 30053; assay: as above
# How it was run: as §1
# [4] = test system: Ruminococcus gnavus DSM 108212; assay: as above
# How it was run: as §1
# [5] = test system: Klebsiella aerogenes DSM 30053; assay: fold change of Histamine concentration vs plate DMSO controls (fold change (ratio)); higher = more amine produced, active = hit call of the paper (significant change in both replicates, either direction)
# How it was run: (§2)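 Using LC–triple-quadrupole MS with dynamic MRM, amines were quantified against external calibration curves and corrected for drift within each batch. Samples were whole anaerobic mGAM cultures of four gut strains, grown 27 h at 37 °C from OD 0.1 before 1:1 dilution, extracted with cold acetonitrile/methanol containing 0.1% formic acid and centrifuged. Compounds were present at 20 µM final (sweeteners at 50 µM final). The numbers are fold changes versus plate DMSO controls, each the mean of 2 biological replicates.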
# [6] = test system: Clostridium sporogenes DSM 1664; assay: fold change of Tryptamine concentration vs plate DMSO controls (fold change (ratio)); higher = more amine produced, active = hit call of the paper (significant change in both replicates, either direction)
# How it was run: as §2
# [7] = test system: Ruminococcus gnavus DSM 108212; assay: as above
# How it was run: as §2
# Escherichia coli IAI1 [8] = assay: fold change of Putrescine concentration vs plate DMSO controls (fold change (ratio)); higher = more amine produced, active = hit call of the paper (significant change in both replicates, either direction)
# How it was run: as §2
# [9] = test system: Klebsiella aerogenes DSM 30053; assay: as above
# How it was run: as §2
# Escherichia coli IAI1 [10] = assay: fold change of Cadaverine concentration vs plate DMSO controls (fold change (ratio)); higher = more amine produced, active = hit call of the paper (significant change in both replicates, either direction)
# How it was run: as §2
# [11] = test system: Klebsiella aerogenes DSM 30053; assay: as above
# How it was run: as §2
# [12] = test system: Ruminococcus gnavus DSM 108212; assay: fold change of 2-Phenylethylamine concentration vs plate DMSO controls (fold change (ratio)); higher = more amine produced, active = hit call of the paper (significant change in both replicates, either direction)
# How it was run: as §2
SMILES,growth [1],growth (Escherichia coli IAI1 [2]),growth [3],growth [4],fold change of Histamine concentration [5],fold change of Tryptamine concentration [6],fold change of Tryptamine concentration [7],fold change of Putrescine concentration (Escherichia coli IAI1 [8]),fold change of Putrescine concentration [9],fold change of Cadaverine concentration (Escherichia coli IAI1 [10]),fold change of Cadaverine concentration [11],fold change of 2-Phenylethylamine concentration [12]
CCN(CCCCOC(=O)c1ccc(OC)c(OC)c1)C(C)Cc1ccc(OC)cc1 (stereo not given) [Mebeverine hydrochloride] (20 µM),0.955,1.25,0.995,0.632,0.903 (inactive),1.01 (inactive),0.985 (inactive),1.15 (inactive),1.05 (inactive),1.04 (inactive),1.02 (inactive),1.01 (inactive)
CN(C)CCC=C1c2ccccc2C=Cc2ccccc21 [Cyclobenzaprine hydrochloride] (20 µM),0.862,1.01,0.985,0.869,1.06 (inactive),1.19 (inactive),0.915 (inactive),0.987 (inactive),1 (inactive),1.01 (inactive),0.985 (inactive),0.921 (inactive)
CCOC(=O)C1=C[C@]2(CC)CCCN3CCc4c(n1c1ccccc41)[C@@H]32 [Vinpocetine] (20 µM),0.883,0.979,1.03,1.14,0.922 (inactive),0.964 (inactive),0.955 (inactive),0.995 (inactive),1.02 (inactive),1.02 (inactive),1.02 (inactive),0.972 (inactive)
Cc1c(O)c(=O)ccn1C [Deferiprone] (20 µM),1,0.999,1.04,1.06,1.03 (inactive),1.05 (inactive),1.02 (inactive),1 (inactive),1.01 (inactive),1.03 (inactive),0.999 (inactive),1 (inactive)
O=C1CCc2ccc(OCCCCN3CCN(c4cccc(Cl)c4Cl)CC3)cc2N1 [Aripiprazole] (20 µM),1.06,1.03,0.979,1.07,1.16 (inactive),0.955 (inactive),0.781 (active),1.03 (inactive),1.01 (inactive),1.11 (inactive),0.976 (inactive),0.811 (inactive)
CNCCCC1c2ccccc2C=Cc2ccccc21 [Protriptyline hydrochloride] (20 µM),0.921,1.01,0.958,0.968,1.02 (inactive),1.12 (inactive),0.848 (inactive),1.17 (inactive),1.02 (inactive),1.12 (inactive),0.998 (inactive),0.829 (inactive)
Clc1ccc2c(c1)C(N1CCNCC1)=Nc1ccccc1O2 [Amoxapine] (20 µM),1.21,1.03,1.01,1.37,0.961 (inactive),0.943 (inactive),0.983 (inactive),0.994 (inactive),0.974 (inactive),1.02 (inactive),1 (inactive),0.952 (inactive)
O=C(Nc1ccccc1)OCC(CN1CCCCC1)OC(=O)Nc1ccccc1 (stereo not given) [Diperodon hydrochloride] (20 µM),1.11,0.998,0.962,0.942,1.05 (inactive),0.94 (inactive),0.952 (inactive),0.975 (inactive),1.03 (inactive),1.03 (inactive),0.976 (inactive),0.923 (inactive)
CC(C)(C)NCC(O)COc1cccc2c1CCC(=O)N2 (stereo not given) [Carteolol hydrochloride] (20 µM),0.96,1.01,0.997,0.895,0.987 (inactive),0.985 (inactive),1.01 (inactive),1.01 (inactive),0.982 (inactive),1 (inactive),0.996 (inactive),0.982 (inactive)
Cc1c(N(C)CS(=O)(=O)O)c(=O)n(-c2ccccc2)n1C [Dipyrone sodium salt] (20 µM),1.02,1.14,1.07,1.13,0.958 (inactive),1.11 (inactive),1.03 (inactive),1.05 (inactive),0.957 (inactive),0.991 (inactive),1.02 (inactive),1 (inactive)
CCN(CC)CCNC(=O)c1cc(Br)c(N)cc1OC [Bromopride] (20 µM),0.874,1.03,1.05,1.12,1.01 (inactive),1 (inactive),1 (inactive),1.02 (inactive),0.998 (inactive),0.967 (inactive),1.01 (inactive),1.02 (inactive)
CN1C2CCCC1CC(NC(=O)c1nn(C)c3ccccc13)C2 (stereo not given) [Granisetron] (20 µM),1.04,1.02,1.01,1.04,1.02 (inactive),1.04 (inactive),1.07 (inactive),1.05 (inactive),1 (inactive),0.999 (inactive),1.01 (inactive),1.08 (inactive)
CC(C)C(=O)Nc1ccc([N+](=O)[O-])c(C(F)(F)F)c1 [Flutamide] (20 µM),0.955,1,0.938,1.32,1.02 (inactive),0.961 (inactive),1 (inactive),0.977 (inactive),1.01 (inactive),0.982 (inactive),0.981 (inactive),1.02 (inactive)
C[C@H]1O[C@@H](O[C@H]2[C@@H](O)C[C@H](O[C@H]3[C@@H](O)C[C@H](O[C@H]4CC[C@@]5(C)[C@H](CC[C@@H]6[C@@H]5C[C@@H](O)[C@]5(C)[C@@H](C7=CC(=O)OC7)CC[C@]65O)C4)O[C@@H]3C)O[C@@H]2C)C[C@H](O)[C@@H]1O [Digoxin] (20 µM),1.14,0.971,0.995,0.945,1.05 (inactive),1 (inactive),1.02 (inactive),1.01 (inactive),0.999 (inactive),0.992 (inactive),0.991 (inactive),1.03 (inactive)
C#C[C@]1(O)CC[C@H]2[C@@H]3CCC4=CC(=O)CC[C@@H]4[C@H]3CC[C@@]21CC [(D-) Norgestrel] (20 µM),1.06,0.994,1.02,0.996,1.05 (inactive),1.01 (inactive),1.01 (inactive),0.982 (inactive),0.998 (inactive),1.03 (inactive),0.985 (inactive),0.978 (inactive)
Nc1ccc(S(=O)(=O)Nc2cnc3ccccc3n2)cc1 [Sulfaquinoxaline sodium salt] (20 µM),1.03,1.01,0.991,0.994,1.04 (inactive),0.987 (inactive),0.985 (inactive),0.911 (inactive),1.02 (inactive),1.01 (inactive),0.991 (inactive),0.981 (inactive)
Cc1cccc(C)c1OCC(=O)N[C@@H](Cc1ccccc1)[C@@H](O)C[C@H](Cc1ccccc1)NC(=O)[C@H](C(C)C)N1CCCNC1=O [Lopinavir] (20 µM),1.12,1.01,1.19,1.31,0.963 (inactive),0.892 (inactive),0.986 (inactive),0.989 (inactive),1.04 (inactive),1.02 (inactive),1.02 (inactive),0.997 (inactive)
c1ccc([C@H]2CN3CCSC3=N2)cc1 [Levamisole hydrochloride] (20 µM),1,0.988,0.966,1,1.07 (inactive),0.986 (inactive),0.908 (inactive),0.967 (inactive),1.02 (inactive),1.01 (inactive),0.994 (inactive),0.961 (inactive)
CN(C/C=C/C#CC(C)(C)C)Cc1cccc2ccccc12 [Terbinafine] (20 µM),1.03,1.2,0.972,0.896,1.07 (inactive),1.01 (inactive),0.97 (inactive),1.21 (inactive),1.01 (inactive),0.987 (inactive),0.989 (inactive),1.02 (inactive)
Cc1ccc(C(=O)c2ccc(CC(=O)O)n2C)cc1 [Tolmetin sodium salt dihydrate] (20 µM),1.12,0.976,1.01,0.976,1.05 (inactive),1 (inactive),0.958 (inactive),0.949 (inactive),1.01 (inactive),1 (inactive),1 (inactive),0.913 (inactive)
CCCN(CCC)CCc1cccc2c1CC(=O)N2 [Ropinirole hydrochloride] (20 µM),1.07,0.95,0.961,1.02,1.08 (inactive),1 (inactive),1 (inactive),0.952 (inactive),1.02 (inactive),0.978 (inactive),0.986 (inactive),1.02 (inactive)
Nc1nc2ccc(OC(F)(F)F)cc2s1 [Riluzole hydrochloride] (20 µM),0.972,0.95,1.06,0.998,1.08 (inactive),0.945 (inactive),0.96 (inactive),0.97 (inactive),0.988 (inactive),0.987 (inactive),0.983 (inactive),0.968 (inactive)
OC[C@H]1O[C@H](O[C@H]2O[C@H](CO)[C@@H](O)[C@H](O)[C@H]2O)[C@H](O)[C@@H](O)[C@@H]1O [Trehalose dihydrate] (20 µM),1,1.04,1.08,1.11,0.919 (inactive),0.967 (inactive),1.06 (inactive),1.02 (inactive),0.986 (inactive),0.988 (inactive),1 (inactive),1.09 (inactive)
O=C(Nc1cccc2c(=O)cc(-c3nnn[nH]3)oc12)c1ccc(OCCCCc2ccccc2)cc1 [Pranlukast] (20 µM),1.1,1.07,0.999,0.934,0.986 (inactive),0.686 (active),0.804 (inactive),1.02 (inactive),1.01 (inactive),1.03 (inactive),1.02 (inactive),0.865 (inactive)
CCC(C)(C)c1ccc(CC(C)CN2C[C@@H](C)O[C@@H](C)C2)cc1 (stereo not given in full) [Amorolfine hydrochloride] (20 µM),1.07,0.995,1.01,0.849,1.01 (inactive),0.989 (inactive),0.868 (inactive),1.03 (inactive),1 (inactive),1.02 (inactive),0.997 (inactive),0.88 (inactive)
